For 40 compounds, growth results are on record in PubChem BioAssay (NCI).

About 83,000 compounds went through this panel and 20% of them were active in at least one assay; those are over-represented in the sample as a whole.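 Single-concentration screen, 48 h exposure, 96-well plates. Endpoint: percent growth. Below 10 = active.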 Calls of active or inactive are those of the source.

This experiment concerns HL-60(TB) leukemia. The experiment is described as follows: NCI-60 one-dose screen, 48 h (100 = growth as untreated, 0 = no growth, -100 = all killed). The note with it: 10 µM unless noted.
Take `O=C(c1ccccc1)c1ccccc1-c1ccccc1`: the growth is -4.58% (active).

Take `Fc1ccc(C2CC(c3cccc(Nc4ccncc4)c3)=NN2c2cc(Cl)cc(Cl)c2)cc1` (stereo not given): the growth was -13.2% (active).

As to `COc1cnc2c(c1)C(=O)c1c-2n(CCCNC2=NCCS2)c(=O)c2cc([N+](=O)[O-])ccc12`, the growth was -58.7% (active).

Regarding `Cc1cc(C)c(-c2c(N)cc(Br)cc2Br)c(N)c1`, the growth is 21.1% (inactive).

Take `Cc1cc2c(cc1C)N(C(=O)CCl)CCN2C(=O)CCl`: the growth was -41.3% (active).

`NC(N)=NS(=O)(=O)c1ccc(Nc2ccc3nnc(-c4ccncc4)n3n2)cc1`: the growth was 95% (inactive).

As to `c1ccc(/C(=N\N=C(/c2ccccc2)c2cccs2)c2cccs2)cc1`, the growth is 91.1% (inactive).

Regarding `O=C1C(Cl)=C(Nc2ccccc2)C(=O)C(Cl)=C1Nc1ccccc1`, the growth is 122% (inactive).

For the compound `COc1cc(/C=C/C(=O)c2ccc(F)cc2)ccc1OCCCCCOc1cc2c(cc1OC)C(=O)N1CCCC1C=N2` (stereo not given), the growth is -37.2% (active).

Take `COc1ncnc2c(-c3ccccc3)cn(COCc3ccccc3)c12`: the growth was 53.1% (inactive).

Take `N#Cc1ccccc1C#Cc1ccccc1C#Cc1ccc(OCCCCCCOc2ccc(C#Cc3ccccc3C#Cc3ccccc3C#N)cc2)cc1`: the growth is 99.7% (inactive).

Take `Clc1ccc(N2N=C(c3cccc(Nc4ccncc4)c3)CC2c2ccccc2)cc1` (stereo not given): the growth is 85.4% (inactive).

`CCN1CCN(c2nc(NNC(=O)c3cccc(OC)c3)nc(N3CCN(C(c4ccccc4)c4ccccc4)CC3)n2)CC1`: the growth was 28.4% (inactive).

Regarding `COc1cc(NCCCN(CC(C)C)CC(C)C)c2ncccc2c1`, the growth was 89.8% (inactive).

Regarding `Cc1nc2cccc(NCc3ccc(C(=O)NO)cc3)c2c(=O)n1-c1ccccc1`, the growth is 27.2% (inactive).

With `COc1ccc(CCN2C(=O)CCSC2=S)cc1OC`, the growth was 98.1% (inactive).

Consider `CN(C)c1ccc(N=C2C=CC(=O)c3ccccc32)cc1`, for which the growth was 82.2% (inactive).

`C=CCCCC(=O)CCC(=O)OCC1O[C@@H](O[C@@H]2C(O)[C@@H](OC(C)=O)C(C)O[C@H]2O[C@H](CC=C)CCCCC)C(O)[C@@H](OC(=O)/C(C)=C/C)[C@@H]1OC(=O)/C=C/c1ccccc1` (stereo not given in full): the growth was 8.45% (active).

Turning to `CCCCOC(=O)C1OC(Oc2ccc3c(C)cc(=O)oc3c2)[C@@H](OC(C)=O)C(OC(C)=O)C1OC(C)=O` (stereo not given in full), the growth is 102% (inactive).

As to `CC(C)=CCC[C@](C)(O)[C@H]1CC[C@]2(C)[C@@H]1CC[C@@H]1[C@@]3(C)C/C(=C/c4ccco4)C(=O)C(C)(C)[C@@H]3CC[C@]12C`, the growth was 119% (inactive).

Regarding `O=C(Nc1cccc2c(O)c(N=Nc3ccc(S(=O)(=O)Nc4nccs4)cc3)cc(N=Nc3ccc(S(=O)(=O)Nc4nccs4)cc3)c12)C(Cl)Cl`, the growth was 102% (inactive).

Regarding `CC1=CCC[C@@H]2C1(C)CC[C@H](C)[C@@]2(C)CC1=CC(=O)C(SC(C)(C)C)=CC1=O` (stereo not given in full), the growth was 56.4% (inactive).

As to `O=C(Nc1ncc(Cc2cc(Cl)ccc2Cl)s1)c1cccs1`, the growth is 86.1% (inactive).

As to `COc1c(O)c(O)cc2c3c(oc12)CC(c1ccc2c(c1)OCO2)CC3=O` (stereo not given), the growth was 61.1% (inactive).

Take `COc1ccc(C2CC(=O)Nc3c2c(C)nn3-c2nc3ccccc3[nH]2)cc1OC` (stereo not given): the growth was 31.9% (inactive).

Take `CCCNC(=O)c1ccc(S(N)(=O)=O)cc1`: the growth is 133% (inactive).

As to `Clc1ccc(/C=C/c2nc(N3CCOCC3)c3nc(Cl)c(Cl)cc3n2)cc1`, the growth is 98.4% (inactive).

As to `CN1CCN=C1c1ccc(NC(=O)c2ccc(C(=O)Nc3ccc(C4=NCCN4C)cc3)cc2)cc1`, the growth was 91.2% (inactive).

Consider `Cc1ccc(C)n1-c1ccccc1-n1c(C)ccc1C`, for which the growth was 82.2% (inactive).

Turning to `CCN(CC)CCC(CNc1c(C)cnc2cc(Cl)ccc12)c1ccc(Cl)cc1` (stereo not given), the growth is 52.5% (inactive).

In the case of `c1ccc([I+]c2ccccc2)cc1`, the growth is 52% (inactive).

Consider `O=C(Oc1ccc([N+](=O)[O-])cc1)c1ccc(CBr)cc1`, for which the growth is 71.8% (inactive).

As for `Cn1nnnc1-c1ccc(N)cc1`, the growth is 94.4% (inactive).

Regarding `CCn1cc(C(=O)O)c(=O)c2cc(F)c(N3CCN(S(=O)(=O)c4cccc5ccccc45)CC3)cc21`, the growth is -46.2% (active).

Regarding `CC(=O)O[C@H]1Cc2c([nH]c3ccccc23)[C@@H](c2ccc(Cl)cc2)N1C(=O)CCNC(C)(C)C`, the growth is 16.6% (inactive).

Regarding `CCCCCCCCCCCCC[N+](C)(C)Cc1ccccc1`, the growth is -56.7% (active).

`CCCn1nc(-c2ccccc2)c2c(-c3ccccc3)onc2c1=O`: the growth was 69.6% (inactive).

In the case of `COc1ccc(-c2nn(-c3ccccc3)cc2/C=C2\SC(=S)N(CCc3ccc(O)cc3)C2=O)cc1`, the growth is 84% (inactive).

For `CC1=CC(=Nc2ccc(N(C)C)cc2)C=C(C)C1=O`, the growth was 42.8% (inactive).

Take `Fc1ccc(-c2nnc(-c3c(-c4ccc(F)cc4)nc4ccccn34)o2)cc1`: the growth was 103% (inactive).
